Most compounds without a hit are left out; they make up all but 2.9% or so of the library.
ADAM17 inh = ADAM17 inhibitors, primary screen, biochemical, QFRET; Disintegrin and metalloproteinase domain-containing protein 17 (Homo sapiens), P78536; recombinant ADAM17, EDANS/DABCYL FRET peptide cleavage; inhibition, % at 6.95 µM; 370,000 compounds, 0.83% hits; AID 720648, 2013;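 active means inhibition above the mean of compounds lying between control limits plus 3 SD, set per campaign, cut at about 8.5% in these data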;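 further: 0% = DMSO-only wells as the low control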
ADAM10 inh = human ADAM10 inhibitors, primary screen, biochemical, QFRET, HTS; Disintegrin and metalloproteinase domain-containing protein 10 (Homo sapiens), O14672; recombinant ADAM10, EDANS/DABCYL FRET peptide cleavage, 3 h; inhibition, % at 7 µM; 370,000 compounds, 0.62% hits;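 active means inhibition above a per-campaign cutoff equal to the mean of compounds falling between control-based bounds plus 3 SD, cut at about 20% in these data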;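 further: 0% = DMSO wells while the 100% control is not disclosed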
Target sequence (O14672 214-748 limits assumed): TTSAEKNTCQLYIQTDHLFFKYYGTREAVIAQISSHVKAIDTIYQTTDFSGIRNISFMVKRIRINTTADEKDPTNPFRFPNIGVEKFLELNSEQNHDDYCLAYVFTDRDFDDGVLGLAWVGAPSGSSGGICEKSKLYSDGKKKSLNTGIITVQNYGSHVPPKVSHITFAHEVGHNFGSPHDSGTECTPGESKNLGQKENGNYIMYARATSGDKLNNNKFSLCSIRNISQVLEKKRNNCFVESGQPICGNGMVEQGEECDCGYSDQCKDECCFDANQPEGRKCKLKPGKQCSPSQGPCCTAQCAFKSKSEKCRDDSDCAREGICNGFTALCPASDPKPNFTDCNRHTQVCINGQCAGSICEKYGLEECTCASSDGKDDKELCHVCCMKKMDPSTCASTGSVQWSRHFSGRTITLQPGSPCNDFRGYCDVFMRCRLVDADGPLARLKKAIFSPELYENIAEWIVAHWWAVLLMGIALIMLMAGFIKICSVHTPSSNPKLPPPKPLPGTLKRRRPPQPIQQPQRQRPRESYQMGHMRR
proKLK7 act = proKLK7 zymogen activators, primary screen, biochemical, fluorescence intensity; Kallikrein-7 (Homo sapiens), P49862; purified proKLK7, EDANS-DABCYL substrate fluorescence; 100% is mature enzyme control, 0% vehicle; activation, % at 7 µM; 370,000 compounds, 0.9% hits; AID 652039, 2013;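 active means activation above the mean of all tested compounds plus 3 SD, computed per campaign excluding outliers beyond control limits, cut at about 13% in these data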
PLC-gamma1 inh = PLC-gamma1 enzyme inhibitors, primary screen, biochemical, fluorescence, purified enzyme; 370,000 compounds, 0.84% hits; 1-phosphatidylinositol 4,5-bisphosphate phosphodiesterase gamma-1 (Homo sapiens), P19174; inhibition, % at 12.2 µM; AID 720700, 2013; fluorogenic substrate; in the data active means inhibition above about 9.5%
PLC-beta3 inh = human PLC-beta3 inhibitors, primary screen, biochemical, fluorescence. Purified PLC-beta3, fluorogenic substrate. inhibition, % at 12.2 µM. 370,000 compounds, 0.18% hits. AID 720704, 2013; in the data active means inhibition above about 11%;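 further: 0% = median of compound wells on plate and 100% = full blocker control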
Active calls of the source: *.

Screening Cc1ccc(Cn2c(=N)c(C(=O)NCC3CCCO3)cc3c(=O)n4ccccc4nc32)cc1 (stereo not drawn) returned ADAM17 inh -355.6, ADAM10 inh inactive, proKLK7 act -0.7, PLC-gamma1 inh -221.5 and PLC-beta3 inh -313.1.
COc1cc(/C=N/NC(=O)C(Cc2c[nH]c3ccccc23)NC(=O)OCc2ccccc2)cc([N+](=O)[O-])c1O (stereo not drawn) was read as ADAM17 inh 9.1*, ADAM10 inh 40.7*, proKLK7 act 0.3, PLC-gamma1 inh 11.4* and PLC-beta3 inh 9.5.
COc1ccc(CCNC(=O)Cc2ccccc2)cc1OC was read as ADAM17 inh 0.3, ADAM10 inh 0.8, proKLK7 act 0.1, PLC-gamma1 inh -0.8 and PLC-beta3 inh -4.2.
`Cc1ccc(-n2c(C)cc(C3=NNC(=NC4CC4)SC3)c2C)cc1C` gave ADAM17 inh 9.5*, ADAM10 inh 4.7, proKLK7 act -1.1, PLC-gamma1 inh -11.4 and PLC-beta3 inh -20.8.
`C[C@@H]1ON(C)[C@H]2C[C@H]3c4[nH]c5c(-c6ccc7c(c6)OCO7)cccc5c4CCN3C[C@@H]12` gave ADAM17 inh -2.4, ADAM10 inh -13.3, proKLK7 act 0.7, PLC-gamma1 inh -10.6 and PLC-beta3 inh -8.5.
Cc1ccc(-n2ncc(C(=O)Nc3cc(Cl)cc(Cl)c3)c2C2CCNCC2)cc1C was read as ADAM17 inh 0.8, ADAM10 inh -2.6, proKLK7 act 0.3, PLC-gamma1 inh 9.8* and PLC-beta3 inh 2.1.
For OCCN1CCN(CCCN2c3ccccc3CCc3ccccc32)CC1 the results were ADAM17 inh 8.6, ADAM10 inh -5.8, proKLK7 act 0.2, PLC-gamma1 inh 13.4* and PLC-beta3 inh 6.0.
For Nc1ccccc1C=C1Cc2ccccc2C1=O the results were ADAM17 inh -7.4, ADAM10 inh -15.4, proKLK7 act 0.3, PLC-gamma1 inh -18.4 and PLC-beta3 inh -30.7.
Screening CCCc1nnn(S(=O)(=O)c2ccc([N+](=O)[O-])cc2)c1CCC returned ADAM17 inh 5.4, ADAM10 inh -8.8, proKLK7 act -0.4, PLC-gamma1 inh 11.9* and PLC-beta3 inh 13.2*.
`COC(=O)[C@]12C[C@H](CC(=O)NCc3ccc(C)o3)C(=O)N(Cc3ccco3)C1=C[C@H](C(C)(C)C)O[C@@H]2C` gave ADAM17 inh -2.2, ADAM10 inh 2.2, proKLK7 act 0.3, PLC-gamma1 inh 4.8 and PLC-beta3 inh 0.5.
COc1cccc(-c2cc(C(=O)Nc3ccc(N(C)C(C)=O)cc3)c3cc(Br)ccc3n2)c1 was read as ADAM17 inh 7.7, ADAM10 inh 20.2*, proKLK7 act -3.9, PLC-gamma1 inh -2.5 and PLC-beta3 inh -15.4.
COC(=O)c1cc2c(c3c4cc(C)ccc4n(C(=O)c4ccccc4)c13)C(=O)N(Cc1ccccc1)C2 was read as ADAM17 inh -2.1, ADAM10 inh -12.9, proKLK7 act -1.8, PLC-gamma1 inh -14.2 and PLC-beta3 inh -21.9.
CNc1cncc(-c2ccccc2NC(C)=O)n1 was read as ADAM17 inh -108.9, ADAM10 inh -455.1, proKLK7 act 6.0, PLC-gamma1 inh -78.2 and PLC-beta3 inh -97.6.
`O=C(N/N=C/c1cccs1)c1[nH]ncc1Br` gave ADAM17 inh 5.3, ADAM10 inh -3.9, proKLK7 act 0.4, PLC-gamma1 inh 12.4* and PLC-beta3 inh 3.4.
For C=CC[C@@H](CC(=O)N(CCO)Cc1ccccc1)C(=O)N[C@H](C)COC(=O)[C@@H](CC=C)Cc1ccc(F)cc1 the results were ADAM17 inh 2.0, ADAM10 inh 6.4, proKLK7 act 0.9, PLC-gamma1 inh 0.8 and PLC-beta3 inh 0.2.
For CCc1ccc(NC(=O)CN(CC(=O)Nc2ccc(CC)cc2)CC(C)O)cc1 (stereo not drawn) the results were ADAM17 inh 6.0, ADAM10 inh 6.4, proKLK7 act 0.5, PLC-gamma1 inh 11.1* and PLC-beta3 inh -1.1.
